57 molecules from PubChem BioAssay AID1224921 (Broad Institute, 2016) can be followed below.

About 350 (25%) of roughly 1,400 compounds were called active. Inconclusive results (about 2%) are left out. These entries were drawn from the full list. Entries with a potency or affinity are not part of this list. Unmarked numbers belong to inactive results. The rule behind the calls is not given here.

A short description of the assay: C. difficile growth inhibition, confirmation, 4-point retest (AID 1224921).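 Note: plate controls were DMSO wells for no effect and levofloxacin 16 µg/mL wells for full effect.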 The following applies: Clostridioides difficile clinical isolate growth, OD600, 24 h, stronger effect = lower value; at 30 µM unless noted.
`CCCNC(=O)Nc1ccc2c(c1)OC[C@H](C)N(Cc1ccccc1)C[C@@H](C)[C@@H](OC)CN(C)C2=O`: the max activity was 27.8% [at 8 µM].

Regarding `CNC[C@H]1Oc2ncc(-c3ccc(OC)cc3)cc2C(=O)N([C@H](C)CO)C[C@@H]1C`, the max activity is 27.6%.

Consider `CO[C@H]1CN(C)C(=O)c2cc(NC(=O)c3ccccc3)ccc2OC[C@H](C)N(C)C[C@H]1C`, for which the max activity is -10.6% [at 1.95 µM].

On to `CO[C@H]1CN(C)C(=O)c2ccc(NS(=O)(=O)c3ccccc3C)cc2OC[C@@H](C)N(S(C)(=O)=O)C[C@@H]1C`, for which the max activity was 15%.

Consider `C[C@@H]1CN([C@@H](C)CO)S(=O)(=O)c2ccc(C#CC3CCCC3)cc2O[C@@H]1CN(C)Cc1cccnc1`, for which the max activity was -18.2% [at 1.95 µM].

Take `C[C@@H]1CCCCO[C@@H](CN(C)Cc2ccccc2)[C@H](C)CN([C@@H](C)CO)C(=O)c2cc(NC(=O)Nc3ccc(C(F)(F)F)cc3)ccc2O1`: the max activity was 26.5% [at 1.95 µM].

Turning to `C[C@@H]1CCCCO[C@H](CN(C)Cc2ccccc2)[C@@H](C)CN([C@H](C)CO)C(=O)c2cc(NC(=O)Nc3ccc(C(F)(F)F)cc3)ccc2O1`, the max activity is 19.2% [at 8 µM].

On to `CO[C@@H]1CN(C)C(=O)c2cc(NC(=O)NC3CCCCC3)ccc2OC[C@@H](C)N(CCc2ccccc2)C[C@@H]1C`, for which the max activity was 17.7% [at 8 µM].

Take `C[C@H](CO)N1C[C@H](C)[C@H](CN(C)Cc2ccc(-c3ccccc3)cc2)Oc2ncc(C#C[C@@H](C)O)cc2C1=O`: the max activity was 17.2%.

Take `CO[C@@H]1CN(C)C(=O)c2ccc(NC(=O)c3ccc(Oc4ccccc4)cc3)cc2OC[C@@H](C)NC[C@H]1C`: the max activity is -19.3% [at 2.1 µM].

As for `CC(C)CC#Cc1ccc2c(c1)O[C@@H](CN(C)Cc1cccnc1)[C@@H](C)CN([C@H](C)CO)S2(=O)=O`, the max activity is 41.2%.

On to `C[C@@H]1CCCCO[C@H](CN(C)Cc2ccccc2)[C@H](C)CN([C@@H](C)CO)C(=O)c2cc(NC(=O)Nc3ccc(C(F)(F)F)cc3)ccc2O1`, for which the max activity was 26.5% [at 1.95 µM].

As for `C[C@H](CO)N1C[C@H](C)[C@H](CN(C)Cc2ccccc2)OCCCC[C@H](C)Oc2ccc(NC(=O)Nc3ccc(F)cc3)cc2C1=O`, the max activity was 37.9%.

Turning to `CC(C)C#Cc1ccc2c(c1)O[C@H](CN(C)Cc1ccncc1)[C@H](C)CN([C@H](C)CO)S2(=O)=O`, the max activity was 8.71%.

Regarding `CCCNC(=O)Nc1ccc2c(c1)C(=O)N(C)C[C@H](OC)[C@@H](C)CN(Cc1ccccc1)[C@H](C)CO2`, the max activity was 17.2%.

`COc1ccc(NC(=O)Nc2cccc3c2O[C@@H](CN(C)C(=O)NC2CCCCC2)[C@H](C)CN([C@H](C)CO)C3=O)cc1`: the max activity was 7.41%.

`O=C(C[C@@H]1C[C@@H]2c3cc(NC(=O)CC4CC4)ccc3O[C@@H]2[C@H](CO)O1)NCCc1ccccc1`: the max activity is -14.8%.

Consider `CCC(=O)Nc1ccc2c(c1)C(=O)N(C)[C@@H]1CC[C@H](CC(=O)NCc3ccc(OC)cc3)O[C@@H]1CO2`, for which the max activity is -3.51% [at 1.95 µM].

Regarding `CC(C)NC(=O)N(C)C[C@H]1Oc2cc(C#Cc3ccc(F)cc3)ccc2S(=O)(=O)N([C@@H](C)CO)C[C@@H]1C`, the max activity was 24.4%.

Consider `C[C@@H]1CN([C@H](C)CO)C(=O)c2cccc(NS(C)(=O)=O)c2O[C@H]1CN(C)Cc1ccccc1`, for which the max activity was 32.7%.

On to `CO[C@@H]1CN(C)C(=O)c2cc(NC(=O)c3ccccc3)ccc2OC[C@H](C)N(CC2CC2)C[C@@H]1C`, for which the max activity is 19.6%.

Consider `COc1cccc(C(=O)Nc2ccc3c(c2)OC[C@@H](C)N(C(=O)C2CCCC2)C[C@H](C)[C@H](OC)CN(C)C3=O)c1`, for which the max activity is 7.82%.

For the molecule `CCCC(=O)Nc1ccc2c(c1)C(=O)N(C)C[C@@H](OC)[C@@H](C)CN(Cc1ccccc1)[C@@H](C)CO2`, the max activity is 9.16%.

For the molecule `CCCNC(=O)N(C)C[C@@H]1Oc2cc(C#Cc3cccc(F)c3)ccc2S(=O)(=O)N([C@H](C)CO)C[C@H]1C`, the max activity is 64.3%.

In the case of `O=C(Nc1cc(F)ccc1F)N[C@H]1CC[C@@H](CC(=O)N2CCc3ccccc3C2)O[C@@H]1CO`, the max activity was 31.4%.

Take `CO[C@H]1CN(C)C(=O)c2cc(NS(=O)(=O)c3cccc(F)c3)ccc2OC[C@H](C)N(Cc2cc(F)ccc2F)C[C@@H]1C`: the max activity is -7.26% [at 8 µM].

Regarding `CCCN1C[C@@H](C)[C@H](OC)CN(C)C(=O)c2cc(NC(=O)CC)ccc2OC[C@@H]1C`, the max activity is -10.1%.

Take `COc1ccc(NC(=O)Nc2ccc3c(c2)[C@H]2C[C@H](CC(=O)NCc4ccccc4F)O[C@@H](CO)[C@H]2O3)cc1`: the max activity is -14.5% [at 8 µM].

`C[C@H]1CN([C@@H](C)CO)C(=O)c2cccc(NC(=O)NC3CCCCC3)c2O[C@H]1CN(C)C(=O)Nc1ccc(C(F)(F)F)cc1`: the max activity was 17.7% [at 7.5 µM].

Regarding `CO[C@@H]1CN(C)C(=O)c2ccc(NC(=O)C3CC3)cc2OC[C@H](C)N(Cc2cncnc2)C[C@@H]1C`, the max activity was -6.19% [at 1.95 µM].

With `CO[C@H]1CN(C)C(=O)c2ccc(NC(=O)C3CC3)cc2OC[C@H](C)N(Cc2cncnc2)C[C@@H]1C`, the max activity was -11.8%.

For `CO[C@H]1CN(C)C(=O)c2ccc(NC(C)=O)cc2OC[C@@H](C)N(Cc2cc(F)ccc2F)C[C@H]1C`, the max activity was -8.57% [at 1.95 µM].

`CCCNC(=O)Nc1ccc2c(c1)OC[C@@H](C)N(Cc1ccccc1)C[C@H](C)[C@H](OC)CN(C)C2=O`: the max activity was 33.5%.

`CCS(=O)(=O)Nc1ccc2c(c1)C(=O)N(C)C[C@H](OC)[C@H](C)CN(CC1CCCC1)[C@H](C)CO2`: the max activity is -9.54% [at 1.95 µM].

For `CC(C)NC(=O)Nc1ccc2c(c1)CC(=O)N([C@@H](C)CO)C[C@@H](C)[C@@H](CN(C)Cc1ccc(-c3ccccc3)cc1)O2`, the max activity was 42.2%.

Consider `C[C@@H]1CN([C@@H](C)CO)C(=O)Cc2cc(NC(=O)Nc3cccc4ccccc34)ccc2O[C@H]1CN(C)Cc1ccccc1`, for which the max activity is 34.5%.

For the molecule `C[C@@H]1CN([C@H](C)CO)C(=O)Cc2cc(NC(=O)Nc3cccc4ccccc34)ccc2O[C@H]1CN(C)Cc1ccccc1`, the max activity is 31.3% [at 8 µM].

In the case of `C[C@@H]1CN([C@@H](C)CO)C(=O)Cc2cc(NC(=O)CCCN(C)C)ccc2O[C@H]1CN(C)Cc1ccc(Oc2ccccc2)cc1`, the max activity is 12.2% [at 8 µM].

As to `C[C@H](CO)N1C[C@H](C)[C@@H](CN(C)Cc2ccccc2)Oc2ccc(NC(=O)Nc3cccc4ccccc34)cc2CC1=O`, the max activity was 21.6%.

Turning to `C[C@@H]1CN([C@@H](C)CO)C(=O)Cc2cc(NC(=O)Nc3ccc(C(F)(F)F)cc3)ccc2O[C@@H]1CN(C)Cc1ccccc1`, the max activity was 36.8% [at 35 µM].

As for `CCCN(C)C[C@H]1Oc2cc(C#CCC3CCCC3)ccc2S(=O)(=O)N([C@@H](C)CO)C[C@H]1C`, the max activity is 28.1% [at 8 µM].

For `CCCN1C[C@H](C)[C@@H](OC)CN(C)C(=O)c2ccc(NC(=O)c3ccc(F)cc3)cc2OC[C@@H]1C`, the max activity is -10.8% [at 1.95 µM].

Turning to `CO[C@@H]1CN(C)C(=O)c2cc(NC(C)=O)ccc2OC[C@@H](C)N(Cc2nccs2)C[C@@H]1C`, the max activity was 17.3%.

In the case of `O=C(C[C@@H]1C[C@H]2c3cc(NC(=O)NC4CCCC4)ccc3O[C@H]2[C@@H](CO)O1)NCc1ccccc1F`, the max activity was -6.86% [at 1.95 µM].

Take `CO[C@H]1CN(C)C(=O)c2ccc(NC(C)=O)cc2OC[C@H](C)N(C(=O)c2ccccc2F)C[C@@H]1C`: the max activity is -11.1% [at 0.5 µM].

With `C[C@@H]1CN([C@H](C)CO)S(=O)(=O)c2ccc(/C=C/c3ccccc3)cc2O[C@@H]1CN(C)C(=O)Nc1cc(F)ccc1F`, the max activity was 35.6%.

Regarding `CO[C@H]1CN(C)C(=O)c2cc(NC(=O)C3CCC3)ccc2OC[C@@H](C)N(Cc2ccc(F)cc2)C[C@@H]1C`, the max activity was 29.4%.

As for `CCC(=O)N1C[C@@H](C)[C@H](OC)CN(C)C(=O)c2ccc(NC(=O)c3cc(C)on3)cc2OC[C@@H]1C`, the max activity was -1.88% [at 1.95 µM].

In the case of `C[C@@H](NC(=O)C[C@H]1C=C[C@@H](NC(=O)CN2CCOCC2)[C@H](CO)O1)c1ccccc1`, the max activity is -14.1% [at 8 µM].

With `CCC(=O)Nc1ccc2c(c1)C(=O)N(C)C[C@H](OC)[C@H](C)CN(C(=O)CN1CCOCC1)[C@@H](C)CO2`, the max activity is -5.93% [at 8 µM].

On to `COc1cccc(NC(=O)N[C@H]2C=C[C@H](CC(=O)NCc3ccncn3)O[C@@H]2CO)c1`, for which the max activity was -9.51% [at 0.5 µM].

For the molecule `CCCC#Cc1ccc2c(c1)O[C@@H](CN(C)Cc1ccncc1)[C@@H](C)CN([C@H](C)CO)S2(=O)=O`, the max activity was 33.3%.

Take `CO[C@H]1CN(C)C(=O)c2cc(NC(C)=O)ccc2OC[C@@H](C)N(CC2CCCCC2)C[C@H]1C`: the max activity was -7.37% [at 1.95 µM].

In the case of `O=C(N[C@H]1C=C[C@@H](CC(=O)N2CCc3ccccc3C2)O[C@H]1CO)C1CC1`, the max activity is -11.9% [at 1.95 µM].

Regarding `Cc1ccc(-c2ccc3c(c2)O[C@H](CN(C)C(=O)NC(C)C)[C@H](C)CN([C@@H](C)CO)S3(=O)=O)cc1`, the max activity is 20.5%.

As to `Cc1ccc(-c2ccc3c(c2)O[C@H](CN(C)Cc2ccncc2)[C@@H](C)CN([C@@H](C)CO)S3(=O)=O)cc1`, the max activity is 32.6%.

Take `C/C=C/c1cnc2c(c1)C(=O)N([C@@H](C)CO)C[C@H](C)[C@H](CN(C)Cc1ccc(F)cc1)O2`: the max activity is 9.72%.
